12 compounds from PubChem BioAssay (NCATS) can be followed below.

Values joined by “and” are separate entries in the source; they are usually repeats but may differ in a detail not shown here. Equal values may be shown once. Records with an inconclusive call do not appear. Unmarked numbers belong to inactive results. Active and inactive are the calls of the source. The call rests on the fitted dose curve; in most records, active means well fitted curve in the direction sought with a large enough effect; inconclusive means small, poorly fitted or top-dose-only effect, or another doubt; inactive means no such curve, though single readings can be large; an effect the other way counts as inactive or inconclusive.

Assay [1] relates to CRL-7250. Put plainly: Cytotoxic Profiling of Annotated Libraries Using Quantitative High-Throughput Screening (AID 1296008). Further: nearly all actives have a fitted effect of over 60% in size. To be noted: Five cell lines viability, CellTiter-Glo ATP luminescence, 48-72 h; max response: stronger effect = lower value. Put shortly: (§1)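 Compounds were pin-transferred onto cells and incubated 48 or 72 hr at 37 degree Celsius, 95% humidity. CellTiter-Glo was added, plates sat 10 min at room temperature, then ATP-coupled luminescence was imaged as the viability read-out.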

In assay [2] the test system is HaCat. The description is as above. To be noted: Five cell lines viability, CellTiter-Glo ATP luminescence, 48-72 h; max response: stronger effect = lower value. The essentials: as §1
On the technique in general: Cellular ATP, detected with luciferase, serves as a proxy for viable cell number.

The next assay deals with KB-3-1. The description is as above. To be noted: Five cell lines viability, CellTiter-Glo ATP luminescence, 48-72 h; max response: stronger effect = lower value. Put shortly: as §1
In a further assay the test system is NIH3T3. The description is as above. To be noted: Five cell lines viability, CellTiter-Glo ATP luminescence, 48-72 h; max response: stronger effect = lower value. The essentials: as §1
Assay [3] relates to HACAT. Briefly: qHTS assay to identify novel small-molecules to repurpose for Merkel cell carcinoma treatment (AID 1296009). Further: nearly all actives have a fitted effect of over 60% in size. The conditions noted are these: MCC and control cell lines, CellTiter-Glo viability, 72 h; at 44.8 µM (top of the series) unless noted. Put shortly:
(§2)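 Viability readout: ATP luminescence (CellTiter-Glo) after 72 hr drug exposure at 37 degree celsius. Dose-response format was 8 points for NPC and 11 points for MIPE; data normalized to in-plate controls.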
(qHTS replaces the single test concentration by a dilution series.)

Another assay deals with MCC-13. The description is as above. To be noted: MCC and control cell lines, CellTiter-Glo viability, 72 h; series mostly up to 46 µM. The essentials:
as §2

The next assay deals with MCC-26. The description is as above. The conditions noted are these: MCC and control cell lines, CellTiter-Glo viability, 72 h; series mostly up to 46 µM. The essentials: as §2
The test system of a further assay is MKL-1. The description is as above. The conditions noted are these: MCC and control cell lines, CellTiter-Glo viability, 72 h; series mostly up to 46 µM. The essentials:
as §2

The next assay has as its system MKL-2. The description is as above. To be noted: MCC and control cell lines, CellTiter-Glo viability, 72 h; series mostly up to 46 µM. The essentials:
as §2

The subject of the next assay is UISO. The description is as above. To be noted: MCC and control cell lines, CellTiter-Glo viability, 72 h; series mostly up to 46 µM. The essentials:
as §2

The next assay relates to WaGa. The description is as above. The conditions noted are these: MCC and control cell lines, CellTiter-Glo viability, 72 h; series mostly up to 46 µM. The essentials:
as §2

In a further assay the test system is C33A. Put plainly: Primary qHTS to identify gynecologic anti-cancer compounds using libraries of approved drugs and bioactive compounds (AID 1345084). Further: nearly all actives have a fitted effect of over 55% in size. The conditions noted are these: Gynecologic cancer cell panel viability, ATPlite luminescence, 48 h; series mostly up to 57.5 µM. The essentials: (§3)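 Cytotoxicity screen measuring ATP content by luciferase luminescence. Each compound is applied at five concentrations for 48 h at 37 C with 5% CO2.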

A further assay relates to CAOV3. The assay is described as above. To be noted: Gynecologic cancer cell panel viability, ATPlite luminescence, 48 h; series mostly up to 57.5 µM. Put shortly:
as §3

A further assay deals with Es-2. Described as above. To be noted: Gynecologic cancer cell panel viability, ATPlite luminescence, 48 h; series mostly up to 57.5 µM. Put shortly: as §3
In a further assay the test system is HeLa. Described as above. The conditions noted are these: Gynecologic cancer cell panel viability, ATPlite luminescence, 48 h; series mostly up to 57.5 µM. The essentials:
as §3

In assay [4] the test system is CRL-7250. Briefly: qHTS assay to identify novel small-molecules to repurpose for Merkel cell carcinoma treatment (AID 1296009). Further: nearly all actives have a fitted effect of over 60% in size. To be noted: MCC and control cell lines, CellTiter-Glo viability, 72 h; at 44.8 µM (top of the series) unless noted. The essentials: as §2
The next assay deals with CASKI. Put plainly: Primary qHTS to identify gynecologic anti-cancer compounds using libraries of approved drugs and bioactive compounds (AID 1345084). Further: nearly all actives have a fitted effect of over 55% in size. To be noted: Gynecologic cancer cell panel viability, ATPlite luminescence, 48 h; series mostly up to 57.5 µM. Put shortly:
as §3

The next assay concerns HEK293. Put plainly: Cytotoxic Profiling of Annotated Libraries Using Quantitative High-Throughput Screening (AID 1296008). Further: nearly all actives have a fitted effect of over 60% in size. To be noted: Five cell lines viability, CellTiter-Glo ATP luminescence, 48-72 h; max response: stronger effect = lower value. Put shortly:
as §1

The next assay relates to HEK293T. Put plainly: qHTS assay to identify novel small-molecules to repurpose for Merkel cell carcinoma treatment (AID 1296009). Further: nearly all actives have a fitted effect of over 60% in size. The conditions noted are these: MCC and control cell lines, CellTiter-Glo viability, 72 h; at 44.8 µM (top of the series). Put shortly: as §2
On the % scale 0 is the no-effect control and ±100 the full control effect; potency means the concentration at half of the fitted maximal effect.

As for `O=C(CCCN1CCC(n2c(=O)[nH]c3ccccc32)CC1)c1ccc(F)cc1`, the max response was -0.196% in the assay on CRL-7250 [1], -5.74% in the assay on KB-3-1 and 0.676% in the assay with NIH3T3. Further, the call in the assay with HaCat [2] and with HACAT [3] was inactive. Also, the Potency result in the assay with MCC-13, with MCC-26, with MKL-1, with MKL-2, in the assay on UISO and in the assay with WaGa was “inactive” throughout. In addition, the Potency entry in the assay on C33A, in the assay with CAOV3, with Es-2 and in the assay with HeLa was “inactive” each time.
As to `O=C(NC(=O)c1c(F)cccc1F)Nc1cc(Cl)c(OC(F)(F)C(F)C(F)(F)F)cc1Cl` (stereo unspecified), the call with CRL-7250 [1], with HaCat [2], in the assay on CRL-7250 [4] and in the assay on HACAT [3] was inactive. Further, the max response in the assay on KB-3-1 is 8.21%; with NIH3T3 it was -16.1%. Also, the Potency entry with MCC-13, with MCC-26, in the assay with MKL-1, in the assay with UISO, in the assay with WaGa and with C33A was “inactive” in each case. For the same compound, the Potency result in the assay on CASKI, in the assay with Es-2 and in the assay on HeLa was “inactive” throughout.
Regarding `Cc1nnc2n1-c1sc(CCC(=O)N3CCOCC3)cc1C(c1ccccc1Cl)=NC2`, the compound was called inactive with CRL-7250 [1], with HEK293, in the assay with CRL-7250 [4] and with HEK293T. Besides, the max response in the assay with KB-3-1 was -14.1% and 0.342%; in the assay with NIH3T3, 2.45%. Besides, the Potency entry in the assay on MCC-13, with MCC-26, in the assay on MKL-1, in the assay on MKL-2, in the assay on UISO and in the assay with WaGa was “inactive” in each case. The Potency entry in the assay with C33A, in the assay on CASKI, in the assay on Es-2 and in the assay with HeLa was “inactive” in each case.
As to `Cc1c(Cl)c(=O)oc2cc(OP(=O)(OCCCl)OCCCl)ccc12`, the max response in the assay on HaCat [2] is 1.96%; in the assay with KB-3-1, -0.0609%; in the assay on NIH3T3, -22.4%. For the same compound, the Potency entry in the assay on MCC-13, in the assay on MCC-26, with MKL-1, in the assay with MKL-2, in the assay with UISO and in the assay with WaGa was “inactive” throughout. In addition, the Potency entry in the assay with C33A, with CASKI, with Es-2 and in the assay on HeLa was “inactive” in each case.
`COc1cc(C[C@@H](C)N)c(OC)cc1Br`: the max response in the assay with CRL-7250 [1] was 2.12%; with HaCat [2], -1.26%; in the assay on KB-3-1 it was -0.0524%; in the assay with NIH3T3, -1.11%. Also, the Potency result in the assay with MCC-13, with MCC-26, with MKL-1, in the assay on MKL-2, in the assay on UISO and with WaGa was “inactive” throughout. The Potency result with C33A, with Es-2 and with HeLa was “inactive” throughout.
`CC#C[C@]1(O)CC[C@H]2[C@@H]3C[C@H](C)C4=CC(=O)CC[C@]4(C)[C@H]3CC[C@@]21C`: the Potency was 23.7 µM (active) in the assay on HEK293 and 6.31 µM (active) with HeLa. Besides, the compound was classed as inactive in the assay with HaCat [2] and with HACAT [3]. Further, the Potency result in the assay with MCC-13, with MCC-26, in the assay on MKL-1, in the assay on UISO, in the assay on C33A and in the assay with CAOV3 was “inactive” in each case. For the same compound, the Potency result in the assay with CASKI and in the assay on Es-2 was “inactive” each time.
As to `Clc1ccc(CO/N=C(\Cn2ccnc2)c2ccc(Cl)cc2Cl)c(Cl)c1`, the max response with CRL-7250 [1] is -2.86%; with KB-3-1, 0.479%. Further, the Potency result in the assay with MCC-26, in the assay on C33A, with CAOV3, in the assay on CASKI, in the assay on Es-2 and in the assay on HeLa was “inactive” throughout.
With `C[C@H](N)[C@H](O)c1ccc(O)c(O)c1`, the compound was called inactive in the assay on HaCat [2] and in the assay on HACAT [3]. Further, the max response with KB-3-1 was -14.6%; in the assay with NIH3T3, -48.1%. Besides, the Potency entry with MCC-13, in the assay with MCC-26, in the assay on MKL-1, in the assay with UISO, in the assay with WaGa and in the assay with C33A was “inactive” throughout. Further, the Potency result in the assay on CASKI is “inactive”.
For `COc1ccc2c(C(=O)c3ccc(Cl)cc3)c(C)n(CC(=O)O)c2c1`, the max response was -9.6% in the assay with CRL-7250 [1] and -34.1% in the assay on NIH3T3. Further, in the assay with KB-3-1, the call was inactive. In addition, the Potency in the assay with UISO is 26.6 µM (active). Also, the Potency result in the assay on C33A, in the assay with CAOV3 and in the assay on CASKI was “inactive” in each case.
Turning to `CC1COC2(c3ccccc3Cl)c3cc(Cl)ccc3NC(=O)CN12` (stereo unspecified), the figures for the max response in the assay on CRL-7250 [1] and with NIH3T3 were -0.632% and 2.64%, respectively. Moreover, the call in the assay with HaCat [2] and in the assay on HACAT [3] was inactive. Further, the Potency result in the assay with MCC-13, in the assay on MCC-26, with MKL-1, in the assay on UISO, in the assay with C33A and in the assay with CASKI was “inactive” each time. The Potency result with Es-2 and with HeLa was “inactive” in each case.
As for `O=C(N[C@@H]1N=C(c2ccccc2F)c2cccc3c2N(CC3)C1=O)c1cc2ccccc2[nH]1`, the max response was -34.1% in the assay with CRL-7250 [1], -2.29% with HaCat [2] and -13.9% with KB-3-1. Also, the Potency with NIH3T3 was 4.32 µM (active); with UISO, 2.99 µM (active); with HeLa, 12.6 µM (active). For the same compound, the Potency entry in the assay on MCC-13, in the assay on MCC-26, in the assay on MKL-1, in the assay on MKL-2 and in the assay with WaGa was “inactive” in each case.
As to `CC(C)=CCN1CC[C@@]2(C)c3cc(O)ccc3C[C@@H]1[C@@H]2C`, the max response with CRL-7250 [1] was -10.3%; in the assay on HaCat [2], -13.3%; in the assay with KB-3-1 it was -12.1%; in the assay on NIH3T3, -2.79%. Besides, the Potency result in the assay with MCC-13, in the assay on MCC-26, with MKL-1, with MKL-2, in the assay on UISO and in the assay with C33A was “inactive” in each case. The Potency result with CASKI and with HeLa was “inactive” each time. Further, the Potency in the assay with Es-2 was 28.2 µM (active).
